{"source": "PubChem BioAssay AID488854", "about": "(National Center for Advancing Translational Sciences (NCATS), 2010)", "note": "Records with an inconclusive call do not appear. Values without a mark were called inactive. The source made the active and inactive calls. The call rests on the fitted dose curve; in most records, active means well fitted activation curve with a large enough effect; inconclusive means small, poorly fitted or top-dose-only effect; inactive means no such curve, though single readings can be large or run the other way."}
{"molecular_target": "Lysosomal acid glucosylceramidase (Homo sapiens) (UniProt P04062)", "sequence (P04062 whole entry N409S)": "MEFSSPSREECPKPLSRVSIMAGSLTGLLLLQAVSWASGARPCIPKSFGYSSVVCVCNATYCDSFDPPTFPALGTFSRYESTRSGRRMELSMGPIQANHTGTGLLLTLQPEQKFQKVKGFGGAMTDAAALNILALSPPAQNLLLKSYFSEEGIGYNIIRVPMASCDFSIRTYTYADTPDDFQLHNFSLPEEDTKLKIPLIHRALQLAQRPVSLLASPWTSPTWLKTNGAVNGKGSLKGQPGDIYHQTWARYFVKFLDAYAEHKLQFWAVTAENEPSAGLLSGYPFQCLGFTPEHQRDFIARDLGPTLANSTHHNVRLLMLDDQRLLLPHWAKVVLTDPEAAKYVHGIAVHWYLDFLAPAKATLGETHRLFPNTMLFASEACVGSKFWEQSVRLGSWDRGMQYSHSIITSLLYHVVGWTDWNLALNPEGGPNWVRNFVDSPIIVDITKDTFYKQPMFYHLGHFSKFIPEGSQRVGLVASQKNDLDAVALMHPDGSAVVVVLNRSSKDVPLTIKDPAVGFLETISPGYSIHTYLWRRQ", "test": "qHTS Assay for Inhibitors and Activators of N370S glucocerebrosidase as a Potential Chaperone Treatment of Gaucher Disease: Confirmation for Probe SAR", "conditions": "N370S GC spleen homogenate, 4MU-glucoside fluorescence; series mostly up to 57.5 µM; activity change, positive = activation: at the top concentration", "source_text": "NIH Chemical Genomics Center [NCGC] NIH Molecular Libraries Probe Production Centers Network [MLPCN] MLPCN Grant: MH086442-01 Assay Submitter (PI): Wei Zheng Glucocerebrosidase (GC) catalyzes the hydrolysis of beta-glucocerebroside to glucose and ceramide in lysosomes. Mutations in the glucocerebrosidase gene result in Gaucher disease, an autosomal recessive lysosomal storage disorder. Many of the mutations encountered in patients with Gaucher disease are missense alterations that may cause misfolding, decreased stability and/or mistrafficking of this lysosomal protein. […] These inhibitors include iminosugar analogs and three non-iminosugar inhibitors identified from a previous HTS of 62,000 compounds with the wild type recombinant enzyme. However, the enhancement of enzyme activity by the chaperone action of an enzyme inhibitor must be balanced against the direct inhibition of the enzyme. An enzyme activator could also function as a chaperone by binding to the enzyme and helping to correct its misfolding and mistrafficking. While activators for GC have not yet been identified, they may have better therapeutic potential than inhibitors. Therefore the discovery and development of chemical activators may provide a new strategy for the chaperone therapy. We have optimized a new assay using N370S mutant GC derived from the spleen of a Gaucher patient. […] In addition, the MLPCN compound library has expanded, which increases the chance of finding new and better probes.\nNCGC Assay Protocol Summary: This is a fluorogenic enzyme assay with 4-methylumbelliferyl-beta-D-glucopyranoside as the substrate and N370S glucocerebrosidase from human spleen homogenate as the enzyme preparation. Upon the hydrolysis of this fluorogenic substrate, the resulting product, […] which can be detected by a standard fluorescence plate reader. Data were normalized to the controls for basal activity (without enzyme) and 100% activity (with enzyme). The AC50 values were determined from concentration-response data modeled with the standard Hill equation. Assay buffer: 50 mM citric acid (titrated with potassium phosphate to pH 5.0), 100 mM potassium chloride, 10 mM sodium chloride, 1 mM magnesium chloride, 0.01% Tween-20. 1536-well assay protocol: (1) Add 2 ul/well of spleen homogenate (27 ug final) (2) Add 23 nL compounds in DMSO solution. The final titration was 0.5 nM to 58 uM. (3) Add 2 ul of substrate (1 mM final) (4) Incubate at 37C for 40 min. (5) Add 2 ul stop solution (1M NaOH and 1M Glycine mixture, pH 10) (6) Detect the assay plate in a ViewLux plate reader (PerkinElmer) with Ex=365 nm and Em=440nm. Keywords: Glucocerebrosidase, beta-glucosidase, Gaucher Disease, pharmacological chaperone, chaperone therapy, high throughput screening, glucocerebrosidase inhibitor, MLSMR, MLSCN, NIH Roadmap, qHTS and NCGC", "units": {"activity change, positive = activation": "%"}}
{"smiles": "Cc1cc(C)n2ncc(C(=O)NC3CCCCC3)c2n1", "Potency": "13 µM (active)"}
{"smiles": "Cc1cc(C)n2ncc(C(=O)Nc3ccc4c(c3)OCCO4)c2n1", "Potency": "5.8 µM (active)"}
{"smiles": "CCc1ccc(NC(=O)c2cnn3c(C)cc(C)nc23)cc1", "Potency": "4.11 µM (active)"}
{"smiles": "Cc1cc(C)n2ncc(C(=O)Nc3ccc(C)c(C)c3)c2n1", "Potency": "1.46 µM (active)"}
{"smiles": "CC(=O)c1cccc(NC(=O)c2cnn3c(C)cc(C)nc23)c1", "Potency": "25.9 µM (active)"}
{"smiles": "Cc1cc(C)n2ncc(C(=O)Nc3ccncc3)c2n1", "activity change, positive = activation": -4.5}
{"smiles": "C=C1C=C(C(F)F)n2ncc(C(=O)Nc3ccc(C(C)CC)cc3)c2N1", "note": "(configuration not stated)", "Potency": "2.51 µM (active)"}
